PubChem BioAssay AID1159580 (chemical genetic matrix, 2015)
About 2,000 (36%) of roughly 5,500 compounds were called active. About 18% were inconclusive and are not listed. Rule as the data show it: active = normalized growth mostly below about 0.91 (no sharp cut-off); inconclusive = no clear call, values can overlap the other calls; inactive = mostly above about 0.92. The list shows a part of the results.

Test: chemical genetic growth profiling, strain panel (AID 1159580);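 also: tested at 20 µM; growth read once vehicle control cultures reached saturation at 30 °C; 1 = growth at the plate median or of vehicle wells; lower values mean less growth of the strain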
Conditions: growth OD

Measured: normalized growth

C/C=C1\[C@H]2C=C(C)C[C@]1(N)c1ccc(=O)[nH]c1C2
inactive: S. cerevisiae deletion strains, locus YJR075W, strain HOC1, stronger effect = lower value 0.997 | S. cerevisiae deletion strains, locus YKL009W, strain mrt4, stronger effect = lower value 1.01 | S. cerevisiae deletion strains, locus YKL068W, stronger effect = lower value 1.01 | S. cerevisiae deletion strains, locus YKL085W, strain MDH1 (second series), stronger effect = lower value 1 | S. cerevisiae deletion strains, locus YKL085W, strain MDH1, stronger effect = lower value 1 | S. cerevisiae deletion strains, locus YKL160W, strain elf1, stronger effect = lower value 0.989 | S. cerevisiae deletion strains, locus YKL190W, strain CNB1, stronger effect = lower value 1.01 | S. cerevisiae deletion strains, locus YKR001C, strain vps1, stronger effect = lower value 1.03 | S. cerevisiae deletion strains, locus YKR026C, strain gcn3, stronger effect = lower value 1.02 | S. cerevisiae deletion strains, locus YKR091W, strain srl3, stronger effect = lower value 1.02 | S. cerevisiae deletion strains, locus YLL001W, strain dnm1, stronger effect = lower value 1.02 | S. cerevisiae deletion strains, locus YLL026W, stronger effect = lower value 1.01 | S. cerevisiae deletion strains, locus YLL041C, strain sdh2, stronger effect = lower value 1.02 | S. cerevisiae deletion strains, locus YLR027C, strain aat2, stronger effect = lower value 1.02 | S. cerevisiae deletion strains, locus YLR039C, strain RIC1, stronger effect = lower value 1.05 | S. cerevisiae deletion strains, locus YLR058C, strain SHM2, stronger effect = lower value 1.01 | S. cerevisiae deletion strains, locus YLR102C, strain apc9, stronger effect = lower value 1.02 | S. cerevisiae deletion strains, locus YLR113W, strain HOG1, stronger effect = lower value 1.01 | S. cerevisiae deletion strains, locus YLR221C, strain rsa3, stronger effect = lower value 1.01 | S. cerevisiae deletion strains, locus YLR258W, strain gsy2, stronger effect = lower value 1.03 | S. cerevisiae deletion strains, locus YLR262C, strain YPT6 (second series), stronger effect = lower value 1.01 | S. cerevisiae deletion strains, locus YLR262C, strain YPT6, stronger effect = lower value 1.05 | S. cerevisiae deletion strains, locus YLR268W, strain sec22, stronger effect = lower value 0.992 | S. cerevisiae deletion strains, locus YLR320W, strain mms22, stronger effect = lower value 1.04 | S. cerevisiae deletion strains, locus YLR330W, strain CHS5, stronger effect = lower value 1.01 | S. cerevisiae deletion strains, locus YLR342W, strain FKS1 (second series), stronger effect = lower value 1.04 | S. cerevisiae deletion strains, locus YLR342W, strain FKS1, stronger effect = lower value 1.02 | S. cerevisiae deletion strains, locus YLR357W, strain rsc2, stronger effect = lower value 1.06 | S. cerevisiae deletion strains, locus YLR370C, strain arc18, stronger effect = lower value 1.02 | S. cerevisiae deletion strains, locus YLR371W, strain rom2, stronger effect = lower value 1.01 | S. cerevisiae deletion strains, locus YLR384C, strain iki3, stronger effect = lower value 1.02 | S. cerevisiae deletion strains, locus YLR418C, strain cdc73, stronger effect = lower value 1.02 | S. cerevisiae deletion strains, locus YML016C, strain PPZ1, stronger effect = lower value 1 | S. cerevisiae deletion strains, locus YML032C, strain rad52, stronger effect = lower value 1.01 | S. cerevisiae deletion strains, locus YML120C, strain ndi1, stronger effect = lower value 1.02 | S. cerevisiae deletion strains, locus YML124C, strain tub3, stronger effect = lower value 1.01 | S. cerevisiae deletion strains, locus YMR058W, strain fet3, stronger effect = lower value 1.02 | S. cerevisiae deletion strains, locus YMR078C, strain ctf18, stronger effect = lower value 1.02 | S. cerevisiae deletion strains, locus YMR125W, strain sto1, stronger effect = lower value 1.03 | S. cerevisiae deletion strains, locus YMR129W, stronger effect = lower value 1.03 | S. cerevisiae deletion strains, locus YMR205C, strain PFK2, stronger effect = lower value 1.07 | S. cerevisiae deletion strains, locus YMR223W, strain ubp8, stronger effect = lower value 1.03 | S. cerevisiae deletion strains, locus YMR231W, strain pep5, stronger effect = lower value 1.02 | S. cerevisiae deletion strains, locus YMR263W, strain SAP30, stronger effect = lower value 1 | S. cerevisiae deletion strains, locus YMR307W, strain GAS1, stronger effect = lower value 1.02 | S. cerevisiae deletion strains, locus YNL067W, strain RPL9B, stronger effect = lower value 1 | S. cerevisiae deletion strains, locus YNL071W, strain lat1, stronger effect = lower value 1.02 | S. cerevisiae deletion strains, locus YNL128W, strain TEP1, stronger effect = lower value 1.02 | S. cerevisiae deletion strains, locus YNL153C, strain GIM3, stronger effect = lower value 1 | S. cerevisiae deletion strains, locus YNL183C, strain NPR1, stronger effect = lower value 0.956 | S. cerevisiae deletion strains, locus YNL209W, strain ssb2, stronger effect = lower value 1.02 | S. cerevisiae deletion strains, locus YNL233W, strain BNI4, stronger effect = lower value 0.983 | S. cerevisiae deletion strains, locus YNL248C, strain rpa49, stronger effect = lower value 1.01 | S. cerevisiae deletion strains, locus YNL250W, strain rad50, stronger effect = lower value 1.01 | S. cerevisiae deletion strains, locus YNL271C, strain bni1, stronger effect = lower value 1.02 | S. cerevisiae deletion strains, locus YNL298W, strain CLA4, stronger effect = lower value 1.02 | S. cerevisiae deletion strains, locus YNL307C, strain MCK1, stronger effect = lower value 1.02 | S. cerevisiae deletion strains, locus YNL322C, strain KRE1 (second series), stronger effect = lower value 1.01 | S. cerevisiae deletion strains, locus YNL322C, strain KRE1, stronger effect = lower value 1.01 | S. cerevisiae deletion strains, locus YNR049C, strain mso1, stronger effect = lower value 1.03 | S. cerevisiae deletion strains, locus YNR052C, strain pop2, stronger effect = lower value 1.02 | S. cerevisiae deletion strains, locus YOL006C, strain TOP1, stronger effect = lower value 1.05 | S. cerevisiae deletion strains, locus YOL012C, strain htz1 0.803 | S. cerevisiae deletion strains, locus YOL147C, strain pex11, stronger effect = lower value 1.01 | S. cerevisiae deletion strains, locus YOR001W, strain rrp6, stronger effect = lower value 1 | S. cerevisiae deletion strains, locus YOR061W, strain CKA2, stronger effect = lower value 1.02 | S. cerevisiae deletion strains, locus YOR069W, strain VPS5, stronger effect = lower value 1.01 | S. cerevisiae deletion strains, locus YOR070C, strain gyp1, stronger effect = lower value 1.02 | S. cerevisiae deletion strains, locus YOR080W, strain dia2, stronger effect = lower value 1.02 | S. cerevisiae deletion strains, locus YOR083W, strain WHI5, stronger effect = lower value 0.992 | S. cerevisiae deletion strains, locus YOR106W, strain vam3, stronger effect = lower value 1.01 | S. cerevisiae deletion strains, locus YOR136W, strain idh2, stronger effect = lower value 1.02 | S. cerevisiae deletion strains, locus YOR144C, strain elg1, stronger effect = lower value 1.01 | S. cerevisiae deletion strains, locus YOR184W, strain ser1, stronger effect = lower value 1.04 | S. cerevisiae deletion strains, locus YOR231W, strain MKK1, stronger effect = lower value 1.01 | S. cerevisiae deletion strains, locus YOR265W, strain rbl2, stronger effect = lower value 1.02 | S. cerevisiae deletion strains, locus YOR270C, strain vph1, stronger effect = lower value 1.02 | S. cerevisiae deletion strains, locus YOR290C, strain snf2, stronger effect = lower value 1.01 | S. cerevisiae deletion strains, locus YOR316C, strain cot1, stronger effect = lower value 1.01 | S. cerevisiae deletion strains, locus YPL051W, strain arl3, stronger effect = lower value 0.996 | S. cerevisiae deletion strains, locus YPL055C, strain LGE1, stronger effect = lower value 1.02 | S. cerevisiae deletion strains, locus YPL078C, strain atp4, stronger effect = lower value 0.991 | S. cerevisiae deletion strains, locus YPL106C, strain sse1, stronger effect = lower value 1.06 | S. cerevisiae deletion strains, locus YPL240C, strain hsp82, stronger effect = lower value 1.03 | S. cerevisiae deletion strains, locus YPL241C, strain CIN2, stronger effect = lower value 1.01 | S. cerevisiae deletion strains, locus YPL256C, strain CLN2, stronger effect = lower value 0.99 | S. cerevisiae deletion strains, locus YPR119W, strain clb2, stronger effect = lower value 1.01 | S. cerevisiae deletion strains, locus YPR141C, strain kar3, stronger effect = lower value 1.01 | S. cerevisiae deletion strains, locus YPR163C, strain tif3, stronger effect = lower value 1.02 | S. cerevisiae deletion strains, locus YPR167C, strain met16, stronger effect = lower value 1.01 | S. cerevisiae deletion strains, strain wtn01, stronger effect = lower value 1.01 | S. cerevisiae strains, strain wild type, stronger effect = lower value 1.02
